TAR Tat displ: HIV-1 TAR-Tat binding disruption; HIV-1 TAR RNA, Tat peptide displacement FRET; hits give high values; z-score (no concentration beside the values); actives 0.6% (n = 100,000); AID 1259389; active means z-score of 3 or more in at least 2 runs
CDC25B CDK2 inh: human CDC25B-CDK2/CyclinA binding inhibition; P30305+P24941; HTRF CDC25B-CDK2/CyclinA binding, anti-His/anti-Flag; hits give high values; z-score (test concentration not listed); actives 0.72% (n = 94,000); AID 1259370; in the data active means z-score above about 3.2
Each line names hits and unclear results; the compound was inactive in the other large screens; ! = a repeat was not active. Hits are enriched below; roughly 0.93% of the tested compounds scored in any of these assays.

CCOc1cc(C2CC(=O)N3CN(c4ccc(Br)cc4)CSC3=C2C#N)ccc1O (stereo unspecified)	TAR Tat displ 27
COc1cccc(Nc2ncnc3sc(C)c(S(=O)(=O)N4CCC(C)CC4)c23)c1	none (no result: TAR Tat displ)
CCCSCCCn1cnc2c([nH]c3ccc(C)cc32)c1=O	none
CCOC(=O)c1ccc(N2CSC3=C(C#N)C(c4ccc(SC)cc4)CC(=O)N3C2)cc1 (stereo unspecified)	CDC25B CDK2 inh 5.1
CCc1nnc2c(Nc3ccc4c(c3)OCO4)nc3ccccc3n12	none (no result: CDC25B CDK2 inh)
COc1ccc(OC)c2c(C)cc(N3CCN(S(=O)(=O)c4ccc(C)cc4)CC3)nc12	TAR Tat displ 7.84
COc1ccc(-c2nc(-c3cccs3)c(-c3cccs3)[nH]2)cc1O	CDC25B CDK2 inh 18.3
Cc1cc(=O)nc2c3ccccc3n(CC(=O)NC3CCCC3)n12	none
COc1ccc(N2CSC3=C(C#N)C(c4ccc(OC)cc4OC)CC(=O)N3C2)cc1 (stereo unspecified)	CDC25B CDK2 inh 3.4
COc1ccc(CN2CSC3=C(C#N)C(c4cccc(OC)c4)CC(=O)N3C2)cc1 (stereo unspecified)	CDC25B CDK2 inh 7.6
Cc1ccc2c(=O)cc(C(=O)Nc3ccc4nsnc4c3)oc2c1C	none
Cn1c2c(c(=O)[nH]c1=O)C(c1ccc([N+](=O)[O-])o1)C1=C(N2)c2ccccc2C1=O (stereo unspecified)	TAR Tat displ 3.6
COc1ccc(C2CC(=O)N3CN(Cc4ccccc4)CSC3=C2C#N)c(OC)c1 (stereo unspecified)	CDC25B CDK2 inh 4.5
O=c1c(O)c(-c2ccc(O)c(O)c2)oc2cc(O)ccc12	none (no result: CDC25B CDK2 inh)
CCn1nc(-c2ccccc2C)nc2c(=O)n(C)c(=O)nc1-2	none
CCOC(=O)C1CCN(c2cc(NCc3ccco3)c3c4c(onc24)-c2ccccc2C3=O)CC1	CDC25B CDK2 inh 15
O=C(/C=C/c1cccs1)NC(=S)NCc1ccccc1	none (no result: TAR Tat displ)
COc1ccc(C2CC(=O)N3CN(C4CCCCC4)CSC3=C2C#N)c(OC)c1 (stereo unspecified)	none
CN1CCN(c2cc(Nc3ccc(N(C)C)cc3)c3c4c(onc24)-c2ccccc2C3=O)CC1	none
COc1cccc([C@@H]2Nc3ccc(C(=O)O)cc3[C@@H]3C=CC[C@@H]32)c1OC	none
O=C1CC(c2ccccc2F)C2=C(CC(c3ccccc3Cl)CC2=O)N1 (stereo unspecified)	none
COc1ccc(CN2CSC3=C(C#N)C(c4cccs4)CC(=O)N3C2)cc1 (stereo unspecified)	CDC25B CDK2 inh 3.99
CCOc1ccc(C2CC(=O)N3CN(C4CCCC4)CSC3=C2C#N)cc1 (stereo unspecified)	none
CCc1nnc2c3ccccc3nc(NCc3ccccc3)n12	none (no result: CDC25B CDK2 inh)
COc1ccc(NC(=O)CSc2nc(-c3cccs3)nc3cc(=O)[nH]n23)cc1	TAR Tat displ 14 (no result: CDC25B CDK2 inh)
Cc1cc(C)cc(NC(=O)CSc2nc(-c3ccccc3)nc3cc(=O)[nH]n23)c1	none (no result: CDC25B CDK2 inh)
Cc1ccc(S(=O)(=O)Nc2c3ccccc3c(O)c3c4c(oc23)CC(C)(C)CC4=O)cc1	CDC25B CDK2 inh 18 (no result: TAR Tat displ)
Cc1ccc2c(c1)C1C=CCC1C(C(=O)O)N2 (stereo unspecified)	none
O=C(C1CCn2c(nc3ccccc32)C1)N1CCCC1 (stereo unspecified)	none (no result: CDC25B CDK2 inh)
CC(=O)N(Cc1nnc2c3ccccc3c(C)nn12)c1ccccc1	none
COc1cccc(C2CC(=O)N3CN(c4ccc(N(C)C)cc4)CSC3=C2C#N)c1 (stereo unspecified)	CDC25B CDK2 inh 7.2
CCCCNc1cc(N2CCN(CCO)CC2)c2noc3c2c1C(=O)c1ccccc1-3	TAR Tat displ 7.7
COc1ccc(C2CC(c3c(O)n(C)c(=O)n(C)c3=O)=Nc3ccccc3S2)cc1OC (stereo unspecified)	CDC25B CDK2 inh 19.9
CCCOc1ccc(C2C3=C(CC(C)(C)CC3=O)NC3=C2C(=O)CC(C)(C)C3)cc1	CDC25B CDK2 inh 16.1
Cc1ccc2ncnc(Nc3ccc(C)c(C)c3)c2c1	none (no result: TAR Tat displ)
Cc1cc(C)cc(NS(=O)(=O)c2cc(-c3cc(C)no3)ccc2C)c1	none (no result: CDC25B CDK2 inh)
N#Cc1c(-c2cccnc2)cc(-c2ccc(F)cc2)nc1N	none
O=C(O)C(Sc1nncc2ccccc12)c1ccccc1 (stereo unspecified)	none
C[C@H](Cc1ccc(O)c(O)c1)[C@@H](C)Cc1ccc(O)c(O)c1	none (no result: TAR Tat displ)
Cc1nn(-c2nc3ccccc3[nH]2)c2c1C(c1cc(F)cc(F)c1)CC(=O)N2 (stereo unspecified)	none (no result: CDC25B CDK2 inh)
Cc1ccc([C@H]2C(C#N)=C(N)Oc3cc(C)oc(=O)c32)o1	none (no result: TAR Tat displ)
Cc1ccc(-n2cc3c(c2-c2ccc(Br)cc2)c(=O)n(C)c(=O)n3C)cc1	none
CN1CSC2=C(C#N)C(c3cccc(OCc4ccccc4)c3)CC(=O)N2C1 (stereo unspecified)	CDC25B CDK2 inh 3.36
N#CC1=C2SCN(Cc3ccco3)CN2C(=O)CC1c1cccc2ccccc12 (stereo unspecified)	none
N#CC1=C2SCN(C3CCCCC3)CN2C(=O)CC1c1cccc2ccccc12 (stereo unspecified)	CDC25B CDK2 inh 4.16
c1ccc(CCNc2nnns2)cc1	none (no result: TAR Tat displ)
COc1ccc(N2CSC3=C(C#N)C(c4cccc(OC)c4)CC(=O)N3C2)cc1 (stereo unspecified)	CDC25B CDK2 inh 6.1
Cc1cccc(C)c1OCC(O)Cn1c[n+](C)c2ccccc21 (stereo unspecified)	none
COc1ccc(-n2nc3ccc(N)cc3n2)cc1Cl	TAR Tat displ 16
O=C(O)c1cc(-c2ccc(O)cc2)nc2ccc(Br)cc12	none (no result: TAR Tat displ)
CCc1nn2c(=O)cc(COc3ccc(C)c(C)c3)nc2s1	none
CC1CCCN(CCNc2cc(N(C)C)c3noc4c3c2C(=O)c2ccccc2-4)C1 (stereo unspecified)	TAR Tat displ 9.33
CCc1ccc(NC(=O)CSc2nc(-c3ccc4c(c3)OCO4)nc3cc(=O)[nH]n23)cc1	none (no result: CDC25B CDK2 inh)
Cc1ccc(C2CC(=O)N3CN(C)CSC3=C2C#N)cc1 (stereo unspecified)	none
O=C(c1cccc(Cl)c1)N1CCSC1=S	none
CCOC(=O)/C(C#N)=C/N(CC)CC(O)CC (stereo unspecified)	none (no result: TAR Tat displ)
COc1cccc(-c2noc3ncnc(NCCO)c23)c1	none (no result: CDC25B CDK2 inh)
O=C(O)CNc1cc(N2CCCCC2)c2noc3c2c1C(=O)c1ccccc1-3	CDC25B CDK2 inh 4.4
CC1(C)CC(=O)C2=C(C1)NC(=O)CC2c1ccc(Cl)cc1 (stereo unspecified)	none
O=C(Cn1cnc2sc3c(c2c1=O)CCCC3)Nc1ccc(F)cc1F	none (no result: TAR Tat displ)
O=C1c2ccccc2-c2onc3c(N4CCCCC4)cc(NCCN4CCOCC4)c1c23	TAR Tat displ 6.42
COc1ccc2c(=O)c(-c3cc4c(cc3OC)OCO4)coc2c1	TAR Tat displ 20 (no result: CDC25B CDK2 inh)
CN1CCN(c2cc(NCCN3CCCC3)c3c4c(onc24)-c2ccccc2C3=O)CC1	none
COc1cccc2oc(-c3ccccc3)cc(=O)c12	none (no result: CDC25B CDK2 inh)
COc1cccc(C2CC(=O)N3CN(C4CCCC4)CSC3=C2C#N)c1 (stereo unspecified)	CDC25B CDK2 inh 5.72
CS(=O)(=O)N1CCN(Cc2ccncc2)CC1	none (no result: TAR Tat displ)
COc1ccc2c(c1)c(=O)oc1cc3oc4c(c3cc12)CCCC4	TAR Tat displ 3.7
O=c1cc(CSc2nc3ccccc3s2)[nH]c2nc3ccccc3n12	none
Cc1c(C(=O)N2CCCC2)oc2c1-c1nn(CC(=O)N3CCN(C)CC3)cc1CC2	none (no result: CDC25B CDK2 inh)
N#Cc1c(NC(=O)C2CC(=O)OC23CCCCC3)sc2c1CCCCC2 (stereo unspecified)	none
COc1ccc(CNc2cc(-c3ccccc3)nc3nncn23)cc1	none
COc1ccc(Br)cc1C1CC(=O)N2CN(Cc3ccco3)CSC2=C1C#N (stereo unspecified)	none
O=C(O)c1c[nH]c2c(ccc3ccccc32)c1=O	TAR Tat displ 9.31
COCCc1nn2c(=O)cc(COC(=O)c3cccc(Cl)c3)nc2s1	none (no result: CDC25B CDK2 inh)
CN(C)CCNc1oc(-c2ccc(S(=O)(=O)N3CCc4ccccc4C3)cc2)nc1C#N	none
CC(C)c1ccc2c(c1)[C@@H]1C=CC[C@@H]1[C@H](c1ccc(C(=O)O)cc1)N2	none (no result: TAR Tat displ)
Cc1ccc(C2CC(=O)N3CN(Cc4cccnc4)CSC3=C2C#N)cc1 (stereo unspecified)	CDC25B CDK2 inh 5.2
O=C(O)CCCNc1cc(N2CCCC2)c2noc3c2c1C(=O)c1ccccc1-3	none
OCc1sccc1Oc1ccccc1	none (no result: TAR Tat displ)
Cc1cc(C)n(-c2nc3c(c(=O)n2CC(=O)NC(C)(C)C)CCCC3)n1	none (no result: CDC25B CDK2 inh)
Cc1ccc(-n2nc3ccc(N)cc3n2)cc1Cl	none

Source: PubChem BioAssay
